# Source: PubChem BioAssay (Broad Institute)
# Not all results are given here.
# aSyn UTR act – Activators working through SNCA 5'UTR binding (MLPCN); alpha-synuclein 5'UTR reporter, activators screen; activity score, % (tested at 7.5 µM), hits read low; 7.1% of 300,000 active; in the data active means activity score below about -60%
# A number is an active result; n = inactive.
SMILES,aSyn UTR act
CCCn1cc(NC(=O)c2cc(-c3ccccc3)on2)cn1,-134
O=C(Nc1ccc(Cl)cc1)c1ccc(-c2ccccn2)s1,-170
Cc1ccc(C(=O)Cn2nnc3ccccc32)cc1C,-90
CCN(CC(=O)Nc1c(F)cccc1F)C(=O)/C=C/c1ccc(S(=O)(=O)N2CCCCCC2)cc1,n
Cn1c(=O)c2c(nc(NCC3CCCC(CN)C3)n2Cc2ccc(Cl)cc2Cl)n(C)c1=O (stereo not drawn),-83.7
COc1cccc(C(=O)NNC(=O)c2ccccc2)c1,-112.7
CC(C)c1ccc(C(=O)N(c2ccccn2)C(C)c2ccco2)cc1 (stereo not drawn),-161
CC(O)CNC(=O)C1CCN(Cc2ccc(OCc3ccccc3)cc2)CC1 (stereo not drawn),-126.2
Cc1oc(-c2ccc(-c3ccccc3)cc2)nc1CN(CCO)C(C)C,-182
CCOc1ccc(CNC(=O)Nc2ccccc2)cc1,-103
COc1ccc2nc(NC(=O)CSC3=NCCS3)sc2c1,-88
Oc1c(C(Nc2nc3ccccc3s2)c2ccco2)ccc2cccnc12 (stereo not drawn),n
COc1ccc(CCCC(=O)Nc2ccccc2F)cc1,-118
C/C(=N\Nc1nccnc1Cl)c1ccc(O)c(C)c1,-180
CC(C)(C)C(=O)N1CCN(c2nc3ccccc3s2)CC1,-119
Cc1ccc(OCCOc2cccc(Br)c2)c([N+](=O)[O-])n1,-189.9
Clc1ccc(COn2ccnc2)cc1Cl,-104.0
Cc1ccsc1/C=N/Nc1ncc(Cl)cc1Cl,-71
COc1ccc(Br)cc1CNC(=O)C1CCN(C(=O)N(C)C)CC1,n
COc1cc2nc(Nc3ccc(C)c(C)c3)nc(N)c2cc1OC,-131
Cc1cccc(NC(=S)N/C(=N/S(=O)(=O)c2ccccc2)c2ccccc2)c1,-103
O=C(/C=C/c1ccc(Cl)cc1Cl)Nc1cccc(S(=O)(=O)NC2=NCCCCC2)c1,-67
O=C(NCCc1ccccc1)c1c(F)cccc1F,-115
COc1ccc(CCn2c(=N)c(C(=O)NCC3CCCO3)cc3c(=O)n4cccc(C)c4nc32)cc1 (stereo not drawn),-116
Fc1ccc(-c2cn3cc(C(F)(F)F)cc(Cl)c3n2)cc1,-101
SMILES,aSyn UTR act
O=C(Nc1cccc(O)c1)c1c(O)c2ccccc2[nH]c1=O,-92.4
COc1ccc(-c2csc(NC(=O)c3ccc(S(C)(=O)=O)cc3)n2)cc1,-68.0
COc1ccc(C(=O)Cn2cnc3ccccc3c2=O)cc1,-146.2
O=C(COc1ccc(/C=N/NC(=O)c2ccccc2O)cc1)Nc1ccccc1,-126.4
Cc1cnn(-c2cc(N/N=C/c3ccc(F)cc3)ncn2)c1,-86
Cc1cc2oc(=O)cc(CN3CCC(C)CC3)c2c(C)c1Cl,-88
CCC(CO)Nc1ncnc2c1cnn2-c1ccc(OC)cc1 (stereo not drawn),-74.8
COc1cccc2c1OCC(C(=O)Nc1nccs1)=C2,-122
O=C(Nc1ccc(N2CCOCC2)cc1)Nc1ccc2nc(-c3ccco3)c(-c3ccco3)nc2c1,n
Cc1nc(S(=O)(=O)N(C)c2ccccc2)c(C#N)c(C)c1Cl,-76.5
O=C(NCc1cccnc1)c1ccc(-c2ccccc2[N+](=O)[O-])o1,-64.4
COc1cc(OC)cc(C(=O)NCC(=O)OCc2nc3ccccc3s2)c1,-184
CCCCOc1ncnc2c1[nH]c1ccc(OC)cc12,-214
COc1ccc(/C=C/C(=O)NC(=S)N2CCSCC2)cc1,-65.2
CCC(=O)Nc1ccc(-c2csc(C)n2)cc1,-80.5
Oc1ccc(C2C(c3ccccc3)=NN=C(c3ccc(Cl)cc3)N2O)c(O)c1 (stereo not drawn),-72
CC(C)CN1C(=O)c2ccc(NC(=O)c3ccccc3F)cc2C1=O,-144
CC(=O)Oc1ccc2c(=O)c(-c3ccccc3)coc2c1,-146
Cc1cc(C(=O)Cn2cnc3ccccc3c2=O)c(C)n1C1CC1,-109.3
C(/CCc1ccccc1)=N\Nc1nc2ccccc2[nH]1,-67
Cc1ccccc1Cn1cc(NC(=O)c2cc(-c3ccco3)on2)cn1,-76
CCCn1cnc2cc(NCc3ccccn3)ccc21,-71
COC(=O)c1c(C)oc2ccc(N(C(=O)c3ccncc3)S(=O)(=O)c3ccc(C)cc3)cc12,n
Cc1ccc(SCC(=O)N2CCc3ccccc32)cc1,-171
Cc1ccc(/C=N/Nc2nncn2N)cc1,-120
SMILES,aSyn UTR act
Cc1cc(NC(=O)CSc2nc3ccccc3c(=O)n2C2CCCC2)no1,n
CN(C)c1ccc(NC(=O)Nc2csc3ccccc23)cc1,-141
O=C(Nc1cccc([N+](=O)[O-])c1)Nc1ccc2c(c1)OCCO2,-129
COc1ccc(/C=C/C(=O)NC(=S)N2CCN(c3ccccc3OC)CC2)cc1,-160.0
O=C(/C=C/c1ccc(Br)o1)Nc1nccs1,-149
CCc1c(C(=O)OCc2ccccc2)[nH]c(C)c1C,-117
O=C(COC(=O)/C=C/c1ccccc1Cl)NCCNC(=O)COC(=O)/C=C/c1ccccc1Cl,-63.0
Cc1ccc2nc(NNC(=O)c3ccc(S(=O)(=O)N4CCc5ccccc5C4)cc3)sc2c1,n
CCCCCCn1c(SCCC)nc2c1c(=O)[nH]c(=O)n2C,n
Cc1ccc(C(=O)Nc2cccc(-c3ccc(N4CCOCC4)nn3)c2)cc1,-70
CCOc1ccc2nc(N3C(=O)/C(=C/c4ccc(Cl)cc4)NC3=S)sc2c1,-73.1
O=C(c1ccccc1)c1nn(-c2ccc(Cl)cc2)c(=O)cc1C(F)(F)F,-219
Cc1ccc(C)c(S(=O)(=O)NC(C)C(=O)Nc2ccc(-c3nc4ccccc4s3)cc2)c1 (stereo not drawn),-108
N/C(=N\OC(=O)Cc1cccc2ccccc12)c1ccccn1,-156
CCCC(=O)Nc1ccc2c(c1)Cc1ccccc1-2,-138
Cc1cc(C)c2nc(N3CCCC(C(=O)NC4CCCC4)C3)sc2c1 (stereo not drawn),-90.3
CCOC(=O)COn1c(=O)c(-c2cc3ccccc3o2)[n+]([O-])c2ccccc21,-114
CC(C)Cc1cc(C(=O)Nc2ccc3c(c2)OCO3)no1,-184
COC(=O)c1ccccc1N/C=C/C(=O)c1ccc(Br)cc1,-132
COc1ccccc1-c1ccc(SCc2ccccc2F)nn1,-74.4
CCn1c(C)cc(/C=C2/SC(=O)N(C(C)C(=O)OC)C2=O)c1C (stereo not drawn),-156
CCNc1ccc(Br)cc(C(=O)/C=C/c2c(Cl)cccc2Cl)c1=O,-133
CCN1C(=Nc2ccc(Cl)cc2)SC/C1=C\C(=O)OC,-81
Nc1c2c(=O)oc(-c3ccccc3)cc2nn1-c1ccccc1,-181.5
Cc1cc(Cl)c2oc(C(=O)NCCC3CCCCO3)c(C)c2c1 (stereo not drawn),-63
SMILES,aSyn UTR act
CNCc1cc(Cl)cc(OC)c1OC(C)C,-81
CCc1c(C)c(C#N)c2nc3ccccc3n2c1Cl,n
O=[N+]([O-])c1ccc(O)c(/C=N/Nc2ncnc3c2cnn3-c2ccccc2)c1,n
Cc1cccc(NC(=O)c2onc3c2CCCC3)n1,n
C/C(=N\Nc1ccccc1[N+](=O)[O-])c1ccccc1O,-220.8
COc1cccc(C(=O)Nc2cnn(C(C)C)c2)c1,-113.7
OC1(C(F)(F)F)CC(O)(C(F)(F)F)n2nc(-c3ccccc3)cc2N1 (stereo not drawn),-126
CCOc1ccc(NC(=O)c2ccccc2SC)cc1,-110
COc1ccc(-c2cc(-c3cc(C)ccc3O)[nH]n2)cc1,-248.7
O=C(CCS(=O)(=O)c1ccccc1)N(CCCN1CCOCC1)c1nc2ccc(F)cc2s1,-132
Cc1nnc(NC(=O)c2ccc3ccccc3n2)s1,-151.9
Cc1sc(NC(=S)Nc2ccc(F)cc2)c(C(N)=O)c1C,-87
N#CC(c1cccc(Cl)c1)c1ccc2c(C(F)(F)F)cc(C(F)(F)F)nc2n1 (stereo not drawn),n
CN(C)/C=C/C(=O)c1ccc(Cl)c([N+](=O)[O-])c1,-73.2
